Assay outcomes: PubChem BioAssay, several laboratories
E coli Lon inh – inhibits E. coli Lon protease; P0A9M0; purified E. coli Lon protease, fluorescence polarization; inhibition, % at 7.94 µM; hit rate 0.42% among 360,000; AID 602123; in the data active = inhibition above about 13%, passing the limit was not always enough;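 also: 0% = enzyme with probe and DMSO and 100% = no enzyme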
Cardiac RTF inh – cardiac RTF calcium desensitization; IANBD-labeled cardiac RTF, Ca2+ fluorescence; inhibition, % at 7.15 µM; hit rate 0.12% among 340,000; AID 493244;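 active = inhibition above the mean inhibition of all tested compounds plus 3 SD, cut at about 17% in these data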;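 also: assay run at fixed EC70 calcium of 1.6 mM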
C-LANA FP – KSHV C-LANA DNA binding inhibition | inhibition, % at 9 µM | hit rate 0.078% among 340,000 | MBP-C-LANA/FAM-LBS DNA binding, fluorescence polarization;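 active = highest replicate inhibition at or above 60% at 9 µM, even if other replicates fall short; inactive = all replicates below 60% inhibition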;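 also: 0% = neutral control wells and 100% = 4 µM acridine orange control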
Keap1 Nrf2 FP – Keap1-Nrf2 (human) interaction inhibition; Keap1 Kelch-Nrf2 peptide fluorescence polarization, 1536-well; Q14145; inhibition, % at 9.4 µM; hit rate 0.15% among 340,000; in the data active = inhibition above about 12%;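 also: human Keap1 Kelch domain with fluorescein labeled Nrf2 9mer peptide probe; 0% = neutral control wells and 100% = peptide positive control; higher means more block of Keap1 binding to Nrf2 peptide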
RTF Ca sens act – increases calcium sensitivity of human cardiac regulated thin filaments. P19429+P45379. IANBD-labeled TnC RTF fluorescence at EC20 calcium; 0% EC20 calcium, 100% full calcium. activation, % at 7.2 µM. hit rate 0.24% among 340,000. AID 493008;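 active = activation above the mean over all tested compounds plus 3 SD, cut at about 30% in these data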;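 also: rise in fluorescence read as greater calcium sensitivity of cardiac thin filaments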
E coli Lon conf – confirmation of E. coli Lon protease inhibitors; hit rate 31% among 1,400; AID 602230; shares compounds with E coli Lon inh; inhibition, % at 7.94 µM; purified E. coli Lon, fluorescence polarization; in the data active = inhibition above about 16%;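 also: 0% = enzyme with probe and DMSO and 100% = no enzyme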
* = called active by the depositor; x = no result shown; + = active, no number. The list is not random: actives were taken first. Their share in the collection is about 0.74%.

SMILES | E coli Lon inh | Cardiac RTF inh | C-LANA FP | Keap1 Nrf2 FP | RTF Ca sens act | E coli Lon conf
CCOC(=O)/C(C#N)=C/c1cc2cc(C)c(C)cc2nc1Cl | -15 | -5 | 0 | -8 | 7 | x
O=C1CC(=O)N(Cc2cccs2)C(=O)N1 | -44 | -2 | -2 | -25 | 5 | x
CCCn1c(=S)[nH]c2cc(C(=O)N3CCN(C)CC3)ccc2c1=O | 14* | x | x | x | x | 2
CC(C)OC(=O)/C(C#N)=C\c1cccnc1 | -9 | -5 | 3 | -1 | 0 | x
Cc1c(C=O)c2ccccn2c1C(=O)c1cccs1 | 31* | -6 | 13 | 4 | 16 | 22*
CN(C)c1ccc(NC(=S)Nc2ccc3c(c2)c(=O)n(C)n3-c2ccc(C(C)(C)C)cc2)cc1 | 7 | x | x | x | x | x
Cc1cccc(/C=N/NC(=O)C(C)Nc2cccc3ccccc23)n1 (configuration not stated) | 61* | -20 | 8 | 3 | 24 | 105*
COc1cc(NCCCC(C)N)c2ncccc2c1 (configuration not stated) | 44* | -17 | -1 | 5 | 12 | 4
Cc1ccc(C(=O)NN2C(=O)/C(=C/c3cccn3C)SC2=S)cc1 | -303 | -28 | 0 | 2 | 15 | x
OCCC1CN(Cc2ccsc2)CCN1C1CCCC1 (configuration not stated) | 20* | -1 | 4 | -7 | 5 | 3
CCCc1nc2ccc(Cl)cn2c1Cc1ccsc1 | 25* | x | x | x | x | 6
Cc1noc(C)c1S(=O)(=O)N(C)C[C@H]1OCc2cnnn2CCCC(=O)N([C@H](C)CO)C[C@@H]1C | -6 | x | x | x | x | x
CCCCCC(=O)N1C[C@@H](n2cc(C3CC3)nn2)[C@H](O)C[C@@H]1c1ccc(Cl)cc1 | -9 | x | x | x | x | x
S=c1[nH]nc(-c2ccc3ccccc3n2)n1-c1ccc2ncccc2c1 | 20* | 4 | -1 | 0 | 0 | 9
Cc1c(C(C)(C)O)[nH]c2cc(C(F)(F)F)ccc12 | -3 | -3 | 1 | -3 | 2 | x
CN1OC[C@@H]2CN(C(=O)C(C)(C)C)[C@H](c3ccc(-c4cccnc4)cc3)C[C@@H]21 | 15 | x | x | x | x | x
CC(C)Cn1c(NCCN(C)C)nc2c1c(=O)[nH]c(=O)n2C | 24* | -4 | 0 | 1 | -6 | 1
CC(=O)Oc1ccc2c(c1)OC(c1ccccc1)CC21CC(C)(C)NC(=S)N1 (configuration not stated) | -3 | -6 | -3 | -4 | -1 | x
O=c1c2ccccc2[nH]c2ccc(O)cc12 | 84* | -9 | 25 | -3 | 10 | 71*
NS(=O)(=O)c1ccc(CCNC(=O)COc2ccc3c4c(c(=O)oc3c2)CCC4)cc1 | 18* | -6 | 0 | -1 | -1 | -40
COC(=O)c1ccccc1NC1=C/C(=N\S(=O)(=O)c2cccs2)c2ccccc2C1=O | -3 | -1 | 0 | -1 | 1 | x
COc1cc(/C=C/CNC[C@H]2O[C@@H](n3cnc4c(N)ncnc43)[C@H](O)[C@@H]2O)ccc1O | -10 | x | x | x | x | x
Cc1ccc(S(=O)(=O)N[C@@H](Cc2ccccc2)C(=O)N2CCC[C@@H]2C(=O)O)cc1 | 17* | 3 | -1 | -2 | -7 | 6
Cn1c(=O)c2[nH]c(-c3ccccc3)c(O)c2n(C)c1=O | + | -29 | 17 | 11 | 9 | +
Nc1[nH]c(C(=O)c2ccccc2)c(-c2ccccc2C(F)(F)F)c1C(=O)NCc1ccc(F)cc1 | -6 | x | x | x | x | x
SMILES | E coli Lon inh | Cardiac RTF inh | C-LANA FP | Keap1 Nrf2 FP | RTF Ca sens act | E coli Lon conf
CC(/C=C1\SC(=S)N(CC(=O)O)C1=O)=C\c1ccccc1 | 4 | 5 | 2 | -8 | -3 | x
COC(=O)[C@]12CCCCC=C1N(CCC1=CCCCC1)C(=O)[C@H](CC(=O)N1CCCC1)C2 | -3 | x | x | x | x | x
CN1CCN(c2ncnc3c2ncn3[C@H]2CN(Cc3cccnc3)C[C@@H](CO)O2)CC1 | 8 | x | x | x | x | x
CCCCn1c(SCC(=O)Nc2cc(C)on2)nnc1-c1ccco1 | 14* | -10 | 1 | -4 | 3 | -3
Clc1ccc(N=NN2CCOCC2)cc1 | 19* | -2 | 1 | 1 | 2 | 4
Cc1oc2c(O)c(O)ccc2c(=O)c1-c1ccc(Cl)cc1 | 16* | 3 | 3 | 0 | 1 | 13
O=C(N/N=C/C1C(c2ccccc2)C1(Cl)Cl)c1cccc(Cl)c1 (configuration not stated) | 22* | 1 | 1 | -6 | 4 | -2
